TRb SRC2 PPI: inhibitors of human thyroid hormone receptor beta-SRC2 interaction; P10828; TRbeta-SRC2 peptide binding, fluorescence polarization; receptor liganded with 1 µM T3; Potency, µM (series often up to 106 µM), usual class: inhibitors; hit rate 0.065% among 280,000; AID 1469; active = well fitted inhibition curve with a large enough effect; inconclusive = small, poorly fitted or top-dose-only effect, or effect the other way; note: nearly all actives have a fitted effect of over 50% in size
Target sequence (P10828 whole entry, looked up): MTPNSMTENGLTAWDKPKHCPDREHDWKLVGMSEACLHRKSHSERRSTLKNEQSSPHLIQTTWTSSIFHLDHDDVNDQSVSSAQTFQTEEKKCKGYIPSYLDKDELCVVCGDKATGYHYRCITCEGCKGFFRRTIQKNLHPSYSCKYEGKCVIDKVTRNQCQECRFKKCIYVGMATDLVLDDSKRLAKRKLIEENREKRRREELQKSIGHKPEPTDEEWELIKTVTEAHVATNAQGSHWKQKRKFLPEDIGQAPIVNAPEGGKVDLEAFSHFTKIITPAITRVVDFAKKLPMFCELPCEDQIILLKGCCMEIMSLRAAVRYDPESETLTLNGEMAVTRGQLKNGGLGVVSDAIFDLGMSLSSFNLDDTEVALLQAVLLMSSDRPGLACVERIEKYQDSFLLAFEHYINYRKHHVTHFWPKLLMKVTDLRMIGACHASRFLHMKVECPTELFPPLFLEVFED
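TRb LBD 0.6 uM + Texas Red SRC2 peptide 20 nM, 1 uM T3, Tris buffer w/ 5% DMSO; compound pinned, 5 h RT; FP read ex 555/em 632; normalized to unbound and bound controls.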
TexasRed fluor: Texas Red fluorescence interference in TRb-SRC2 counter-screen. TRb/SRC2 Texas Red total fluorescence interference. hit rate 0.29% among 280,000. AID 1479. Potency, µM (highest dose often 106 µM); active = well fitted curve in either direction with a large enough effect; inconclusive = small, poorly fitted or top-dose-only effect
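Flags fluorescent or light-absorbing compounds by total fluorescence, S + 2P, at 555 nm excitation and 632 nm emission. Mixture: 20 nM Texas Red SRC2 peptide, 0.6 uM human TRb LBD, 1 uM T3, 5% DMSO; compound exposure 5 h at ambient temperature.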
RGS12 GoLoco inh: inhibitors of human Gai1-RGS12 GoLoco interaction (red fluorophore) | P63096 | Gai1:RGS12 GoLoco peptide FP, rhodamine, 10 min | Potency, µM (series often up to 61.6 µM), usual class: inhibitors | hit rate 0.44% among 230,000 | AID 880; active = well fitted inhibition curve with a large enough effect, not every such curve was filed as active; inactive = no such curve, though single readings can be large or run the other way; note: nearly all actives have a fitted effect of over 30% in size
FBPA coupling cs: inhibits coupling enzyme system, counter-screen for aldolase hits | coupling enzyme system counterscreen, AmpLite Red fluorescence | activity change, negative = inhibition, % at 58.2 µM, hits read low | hit rate 0.67% among 290,000; in the data active = activity change below about -30%
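Counterscreen lacking aldolase: glyceraldehyde-3-phosphate coupling-enzyme reagent preincubated 10 min at RT with compound (at 57.5 uM final), then substrate/coupling system with AmpLite Red added; fluorescence read at 525/598 nm after 20 min RT.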
Numbers stand for hits; [ ] = dose if it differs, or a comment. This is a sample that favours compounds with a hit; in the whole collection about 0.93% have one here.

Results for COc1ccc(CNC(=O)c2cc(-c3cccs3)nc3ccccc23)c(OC)c1 ?
TRb SRC2 PPI: inactive; TexasRed fluor: 0.022µM[quencher]

How did COC(=O)N/N=C/c1cc(N=Nc2ccccc2Cl)ccc1O do in these assays?
TRb SRC2 PPI: inconclusive; TexasRed fluor: 40µM[quencher]; RGS12 GoLoco inh: inactive; FBPA coupling cs: inactive

How did COc1ccc(NC(=O)C2CCN(C3=NS(=O)(=O)C(c4ccc(C)c(C)c4)=C3C)CC2)c(OC)c1 do in these assays?
TRb SRC2 PPI: inconclusive; TexasRed fluor: 224µM[quencher]

How did O=C(NCCCN1CCOCC1)c1sc2cc(Cl)ccc2c1Cl do in these assays?
TRb SRC2 PPI: inactive; TexasRed fluor: inactive; RGS12 GoLoco inh: inactive; FBPA coupling cs: inactive

Results for COC(=O)C1CSc2[nH]c(=O)sc2C1c1ccc(O)c(OC)c1 (configuration not stated) ?
TRb SRC2 PPI: inactive; TexasRed fluor: inactive; RGS12 GoLoco inh: 20µM; FBPA coupling cs: inactive

Results for CC1(C)CC(N2CCN(Cc3ccccc3)CC2)=CC(=[N+]2CCCCC2)C1 ?
TRb SRC2 PPI: inactive; TexasRed fluor: inactive; RGS12 GoLoco inh: 25µM; FBPA coupling cs: inactive

What do the screens show for `c1ccc(-c2nc3nonc3nc2-c2ccccc2)cc1`?
TRb SRC2 PPI: inactive; TexasRed fluor: inactive; RGS12 GoLoco inh: inactive; FBPA coupling cs: -37

What do the screens show for `Cc1cc(C)c(S(=O)(=O)/N=C2/C=C(Sc3ncn[nH]3)C(=O)c3ccccc32)cc1C`?
TRb SRC2 PPI: inactive; TexasRed fluor: inactive; RGS12 GoLoco inh: inactive; FBPA coupling cs: -95.9

How did Cc1ccc(-n2sc3ccccc3c2=O)cc1 do in these assays?
TRb SRC2 PPI: inactive; TexasRed fluor: inactive; RGS12 GoLoco inh: 10µM; FBPA coupling cs: inactive

What do the screens show for `Cc1cc(=O)cc2oc3cc(N)c(-c4c(C)cc(O)cc4O)c(C)c3nc1-2`?
TRb SRC2 PPI: inconclusive; TexasRed fluor: inconclusive; RGS12 GoLoco inh: inactive; FBPA coupling cs: -30

Results for CC1=CC(=C2C(=O)c3ccccc3C2=O)C=C(C)O1 ?
TRb SRC2 PPI: inactive; TexasRed fluor: inactive; RGS12 GoLoco inh: inactive; FBPA coupling cs: inactive

How did COC(=O)CCC(=O)OC1(C)C(=O)C=C2C=C(C3CC3)N(c3ccc(CO)cc3)C=C2C1=O (configuration not stated) do in these assays?
TRb SRC2 PPI: inactive[11.2 µM]; TexasRed fluor: inactive[11.2 µM]; RGS12 GoLoco inh: inactive[14.2 µM]; FBPA coupling cs: inactive

What do the screens show for `Cc1ccc(C)c(N2CCN(c3ncnc4c3nc3n4CCCCC3)CC2)c1`?
TRb SRC2 PPI: inactive; TexasRed fluor: inactive

What do the screens show for `N#CC1=C(N)OC2=C(CN(Cc3ccccc3)C/C2=C\c2cccnc2)C1c1cccnc1` (configuration not stated)?
TRb SRC2 PPI: inconclusive; TexasRed fluor: inconclusive; RGS12 GoLoco inh: inactive; FBPA coupling cs: inactive

What do the screens show for `Cc1ccc(OCC(=O)N(Cc2ccc(N(C)C)cc2)CC2CCCO2)cc1C` (configuration not stated)?
TRb SRC2 PPI: inactive; TexasRed fluor: inactive

How did CN(C)c1ccc(/C=C/c2ccc3ccccc3[n+]2C)cc1 do in these assays?
TRb SRC2 PPI: inconclusive; TexasRed fluor: inactive; RGS12 GoLoco inh: inactive; FBPA coupling cs: inactive

How did Cc1ccc(-c2[nH]nc3c2C(c2cccnc2)C(C#N)=C(N)O3)cc1 (configuration not stated) do in these assays?
TRb SRC2 PPI: inactive; TexasRed fluor: inactive; RGS12 GoLoco inh: inactive; FBPA coupling cs: -41.9

How did CCCCOC(=O)c1ccc(NC(=O)/C(C#N)=C/c2ccc(-c3ccccc3)o2)cc1 do in these assays?
TRb SRC2 PPI: inactive; TexasRed fluor: inconclusive

Results for Cc1cccc(Nc2ccc3nonc3c2[N+](=O)[O-])c1C ?
FBPA coupling cs: inactive

How did O=C(Nc1cc2c(cc1C(=O)c1ccccc1Cl)OCCO2)c1ccccc1 do in these assays?
TRb SRC2 PPI: inconclusive; TexasRed fluor: 0.089µM[quencher]

How did CC1CN(c2oc(-c3ccccc3Cl)nc2C#N)CC(C)O1 (configuration not stated) do in these assays?
TRb SRC2 PPI: inactive; TexasRed fluor: inactive; FBPA coupling cs: inactive

How did CCOC(=O)c1c(C)c(-c2ccccc2)n(CC(=O)NCCc2ccc(C)cc2)c1C do in these assays?
TRb SRC2 PPI: inactive; TexasRed fluor: inactive

How did O=c1nc2s/c(=C\c3ccc(-c4ccccc4[N+](=O)[O-])o3)c(=O)n2nc1-c1ccccc1 do in these assays?
TRb SRC2 PPI: inactive; TexasRed fluor: inactive; RGS12 GoLoco inh: inactive; FBPA coupling cs: -50

How did O=C1/C(=N\S(=O)(=O)c2cccs2)C([n+]2ccc(CCCc3ccccc3)cc2)=C([O-])c2ccccc21 do in these assays?
TRb SRC2 PPI: inactive; TexasRed fluor: inactive; RGS12 GoLoco inh: inactive; FBPA coupling cs: -35

What do the screens show for `O=C(CN1C(=O)C2(SCC(=O)N2c2cccc(Cl)c2)c2ccccc21)NCc1ccccc1` (configuration not stated)?
TRb SRC2 PPI: inactive; TexasRed fluor: inactive

How did Cc1ccc(C)c(CN2C(=O)COc3ccccc32)c1 do in these assays?
FBPA coupling cs: inactive

What do the screens show for `CCC1CN(C(=O)N2CCC(C(=O)NCCC3=CCCCC3)CC2)c2ccccc2O1` (configuration not stated)?
TRb SRC2 PPI: inactive; TexasRed fluor: inactive

Results for Cc1ccc(CNC(=O)CCN2C(=O)C(C)Oc3ccc(C)cc32)cc1 (configuration not stated) ?
TRb SRC2 PPI: inactive; TexasRed fluor: 35µM[quencher]

How did O=C1C2=C(c3ccccc31)[N+](=O)[C@@H]1CCCC[C@@H]1N2[O-] do in these assays?
TRb SRC2 PPI: inactive; TexasRed fluor: inactive; RGS12 GoLoco inh: inactive; FBPA coupling cs: -45

What do the screens show for `CCC(C(=O)O)c1ccccc1` (configuration not stated)?
TRb SRC2 PPI: inactive; TexasRed fluor: inactive; RGS12 GoLoco inh: 28µM; FBPA coupling cs: inactive

How did CCCCC(=O)N/N=C/c1ccc(Sc2cccc3cccnc23)o1 do in these assays?
TRb SRC2 PPI: inactive; TexasRed fluor: inactive; RGS12 GoLoco inh: inactive; FBPA coupling cs: -35

How did CCC(=O)OCC(=O)C1(OC(=O)CC)C(C)CC2C3C(Cl)CC4=CC(=O)C=C[C@@]4(C)C3C(O)C[C@@]21C (some centres not stated) do in these assays?
TRb SRC2 PPI: inactive; TexasRed fluor: inactive; RGS12 GoLoco inh: inactive; FBPA coupling cs: inactive

Results for CCc1ccc2occ(CC(=O)Nc3ccc(OC)c(Cl)c3)c2c1 ?
TRb SRC2 PPI: inactive; TexasRed fluor: 0.0891µM[quencher]

How did CCOc1ccc(C2C(C#N)=C(N)SC(N)=C2C#N)cc1OC do in these assays?
TRb SRC2 PPI: inactive; TexasRed fluor: inactive; RGS12 GoLoco inh: inactive; FBPA coupling cs: -38.9

How did COc1ccc(NC(=S)Nc2ccc3snnc3c2)cc1 do in these assays?
TRb SRC2 PPI: inactive; TexasRed fluor: inactive; RGS12 GoLoco inh: inactive; FBPA coupling cs: inactive

How did CCC(C)(C(=O)NC1CCCC1)N(Cc1cccs1)C(=O)c1ccccn1 (configuration not stated) do in these assays?
TRb SRC2 PPI: inactive; TexasRed fluor: inactive; RGS12 GoLoco inh: inactive; FBPA coupling cs: -38

How did NCCNc1cccc2ccccc12 do in these assays?
TRb SRC2 PPI: inactive; TexasRed fluor: inactive; RGS12 GoLoco inh: inactive

What do the screens show for `CC(=O)c1cccc(NC(=S)Nc2cccc3ccccc23)c1`?
FBPA coupling cs: inactive

What do the screens show for `O=c1c(-c2cccs2)nc2cnc(N3CCNCC3)nc2n1Cc1cccs1`?
RGS12 GoLoco inh: inactive; FBPA coupling cs: inactive

Assay outcomes: PubChem, National Center for Advancing Translational Sciences (NCATS)
